This is an account of results in PubChem BioAssay (EPA / NIEHS).

In general, AC50 refers to the midpoint of the concentration-response curve, whichever way the signal moves.

Calls of active or inactive are those of the source. The calls were made as follows: active = hit-call score of the fitted dose curve at least 0.9, where 1 is the maximum; inactive = score below 0.9.

Chain of Cytochrome P450 3A7 (Homo sapiens) (P24462 whole entry, looked up): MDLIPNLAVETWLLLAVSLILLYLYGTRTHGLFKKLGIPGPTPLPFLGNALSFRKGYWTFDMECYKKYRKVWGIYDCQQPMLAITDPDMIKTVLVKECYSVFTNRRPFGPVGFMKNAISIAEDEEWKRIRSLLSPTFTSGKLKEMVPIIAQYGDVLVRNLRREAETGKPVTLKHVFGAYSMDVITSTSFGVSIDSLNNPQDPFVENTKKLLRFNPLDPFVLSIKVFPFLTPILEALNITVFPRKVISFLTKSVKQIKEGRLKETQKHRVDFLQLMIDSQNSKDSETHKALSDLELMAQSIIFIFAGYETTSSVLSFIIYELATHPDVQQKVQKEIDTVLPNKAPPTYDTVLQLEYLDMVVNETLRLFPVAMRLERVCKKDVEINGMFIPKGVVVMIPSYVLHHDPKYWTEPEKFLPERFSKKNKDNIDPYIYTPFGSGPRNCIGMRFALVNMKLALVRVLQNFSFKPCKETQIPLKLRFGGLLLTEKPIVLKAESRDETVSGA
Chain of Cytochrome P450 3A4 (Homo sapiens) (P08684 whole entry, looked up): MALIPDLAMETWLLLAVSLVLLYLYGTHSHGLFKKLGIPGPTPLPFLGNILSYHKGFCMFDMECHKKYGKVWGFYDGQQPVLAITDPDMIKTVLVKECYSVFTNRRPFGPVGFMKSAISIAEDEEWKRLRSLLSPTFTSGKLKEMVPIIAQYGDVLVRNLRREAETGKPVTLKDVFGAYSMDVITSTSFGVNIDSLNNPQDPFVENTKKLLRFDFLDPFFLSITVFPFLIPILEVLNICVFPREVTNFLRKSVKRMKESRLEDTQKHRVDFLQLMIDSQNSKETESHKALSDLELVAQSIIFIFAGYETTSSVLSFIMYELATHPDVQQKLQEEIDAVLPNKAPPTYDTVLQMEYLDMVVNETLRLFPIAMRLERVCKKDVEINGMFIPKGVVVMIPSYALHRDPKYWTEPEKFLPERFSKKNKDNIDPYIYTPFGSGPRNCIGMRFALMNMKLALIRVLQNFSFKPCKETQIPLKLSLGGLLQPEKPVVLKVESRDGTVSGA

Read-out in the first test: Cytochrome P450 3A4 (Homo sapiens) (UniProt P08684)
Put plainly: LTEA_HepaRG_CYP3A4: Life Technologies and Expression Analysis (LTEA) Assay for CYP3A4 using HepaRG (AID 2283487). The settings on record: mRNA level, 48 h; actives raise or lower the signal. In a few lines: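 HepaRG, 48 h exposure, 8-pt CRC from 100 uM (half-log), 0.5% DMSO, duplicates; serum-free induction medium. Readout: CYP3A4 mRNA, qRT-PCR, ACTB/GAPDH/POLR2A normalization. Bidirectional fit vs DMSO.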
As for `O=C(O)C1(c2ccc3c(c2)OC[C@H](Cc2ccc(-c4ccccc4)cc2)[C@H]3O)CCCC1`, the AC50 is 4.6 µM (active).
In the case of `CC(C)(C)c1ccccc1O`, the half-maximal activity concentration (AC50) was 12.6 µM (active).
Turning to `CC(C)O.CC(C)O.OCCN(CCO)CCO.OCCN(CCO)CCO.[Ti]`, the outcome was inactive.
Same read-out and setting: to `CN(C)C(=S)S` belongs “inactive”.
Turning to `CCCCCCCCCCCCc1cccc(S(=O)(=O)O)c1`, the AC50 is 18.9 µM (active).
As for `Cc1cc(C)cc(C)c1`, the outcome was inactive.
The same measure, in the same setting: the result for `N#Cc1cccnc1` reads “inactive”; that for `COc1ccccc1N`, “inactive”; that for `Clc1cccc(Cl)c1Cl`, “inactive”.
Take `Oc1cc(Cl)c(Cl)cc1Cl`: the molecule was called inactive.
As for `O=C(N[C@H]1CN2CCC1CC2)c1ccc2c(c1)OCCO2`, the call was inactive.
The same measure, in the same setting: to `OCCN(CCO)CCO` belongs “inactive”; to `Clc1cccc(Cl)c1`, “inactive”.

Read-out in a further test: Early growth response protein 1 (EGR1) transcription factor, EGR1 (gene 1958)
The test is described as follows: LTEA_HepaRG_EGR1: Life Technologies and Expression Analysis (LTEA) Assay for Early growth response protein 1 (EGR1) transcription factor using HepaRG (AID 2283490). As to conditions: mRNA level, 48 h; actives raise or lower the signal. Summed up: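 Differentiated HepaRG cells in serum-free induction medium exposed 48 hours, duplicate, to 8 half-log concentrations up to 100 uM in 0.5% DMSO. EGR1 mRNA measured by TaqMan qRT-PCR, normalized to ACTB, GAPDH, POLR2A; bidirectional fit versus DMSO.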
On to `Oc1c(Cl)cc(Cl)cc1Cl`, for which the molecule was classed as inactive.
As for `O=C(O)C1(c2ccc3c(c2)OC[C@H](Cc2ccc(-c4ccccc4)cc2)[C@H]3O)CCCC1`, the half-maximal activity concentration (AC50) is 81.7 µM (active).
Regarding `CC(C)(C)c1ccccc1O`, the molecule was called inactive.
In the case of `CC(C)O.CC(C)O.OCCN(CCO)CCO.OCCN(CCO)CCO.[Ti]`, the outcome was inactive.
In the case of `CN(C)C(=S)S`, the molecule was classed as inactive.
Turning to `CCCCCCCCCCCCc1cccc(S(=O)(=O)O)c1`, the molecule was classed as inactive.
The same measure, in the same setting: to `Cc1cc(C)cc(C)c1` belongs “inactive”.
On to `N#Cc1cccnc1`, for which the molecule was called inactive.
Same read-out and setting: the result for `COc1ccccc1N` reads “inactive”; that for `Clc1cccc(Cl)c1Cl`, “inactive”; that for `Oc1cc(Cl)c(Cl)cc1Cl`, “inactive”.
The same measure, in the same setting: the result for `O=C(N[C@H]1CN2CCC1CC2)c1ccc2c(c1)OCCO2` reads “inactive”.
On the same count and under the same terms, to `OCCN(CCO)CCO` belongs “inactive”.
As for `Clc1cccc(Cl)c1`, the molecule was classed as inactive.

Read-out in another test: Cytochrome P450 3A7 (Homo sapiens) (UniProt P24462)
The test is described as follows: LTEA_HepaRG_CYP3A7: Life Technologies and Expression Analysis (LTEA) Assay for CYP3A7 using HepaRG (AID 2283492). As to conditions: mRNA level, 48 h; actives raise or lower the signal. Summed up: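 CYP3A7 transcript levels were read by TaqMan qRT-PCR on Fluidigm arrays after 48 h chemical exposure of human HepaRG cells, with housekeeping-gene normalisation. Eight half-log concentrations up to 100 uM in 0.5% DMSO were tested in duplicate.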
In the case of `O=C(O)C1(c2ccc3c(c2)OC[C@H](Cc2ccc(-c4ccccc4)cc2)[C@H]3O)CCCC1`, the call was inactive.
For `CC(C)(C)c1ccccc1O`, the half-maximal activity concentration (AC50) was 4.77 µM (active).
Regarding `CC(C)O.CC(C)O.OCCN(CCO)CCO.OCCN(CCO)CCO.[Ti]`, the molecule was called inactive.
On the same count and under the same terms, the result for `CN(C)C(=S)S` reads “inactive”.
`CCCCCCCCCCCCc1cccc(S(=O)(=O)O)c1`: the half-maximal activity concentration (AC50) was 20.4 µM (active).
On to `Cc1cc(C)cc(C)c1`, for which the outcome was inactive.
On the same count and under the same terms, to `N#Cc1cccnc1` belongs “inactive”; to `COc1ccccc1N`, “inactive”; to `Clc1cccc(Cl)c1Cl`, “inactive”.
On the same count and under the same terms, the result for `Oc1cc(Cl)c(Cl)cc1Cl` reads “inactive”; that for `O=C(N[C@H]1CN2CCC1CC2)c1ccc2c(c1)OCCO2`, “inactive”; that for `OCCN(CCO)CCO`, “inactive”.
Take `Clc1cccc(Cl)c1`: the result was inactive.
